In PubChem BioAssay one finds viability, remaining NAD and luciferase signal data, which are given here for seven molecules.

A number with no mark means an inactive call. Calls of active or inactive are those of the source.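 Rule for the calls, unless noted: active = normalized viability below 100% at a tested concentration; inactive = the rest.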 Positions of bridges follow the written chain, without caps; N, C: chain ends. Non-standard residues stand in square brackets, D forms with d. Residues, ends and D or L forms follow the SMILES beside them. ξ: configuration not given here. *: point of attachment. Heptanoyl(5-Me) = CCC(C)CCCC(=O)*; ξThr(3R) = C[C@@H](O)C(N)C(=O)O; dDab = NCC[C@@H](N)C(=O)O; Dab = NCC[C@H](N)C(=O)O

The nature of assay [1]: ovarian cancer cell viability with rucaparib, profiling panel, oncology-focused library, rucaparib conditional (AID 1508598). The following applies: patient-derived ovarian cancer cells, CellTiter-Glo viability, 144 h, stronger effect = lower value. A general note: In ATP-based viability assays light output follows the ATP content of the culture.
The target of assay [2] is NAD(+) hydrolase SARM1 (Homo sapiens) (UniProt Q6SZW1). The experiment in a line: SARM1 TIR NADase inhibitors, cell lysate, NAD-Glo luminescence (AID 1508614;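 active = compound whose remaining NAD level is above about 45 nM, limit read from the data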;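 note: higher remaining NAD means stronger inhibition of SARM1 NADase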). The following applies: SAM-TIR HEK293T lysate NADase, at 1 µM, stronger effect = higher value.
Chain of NAD(+) hydrolase SARM1 (Homo sapiens) (Q6SZW1 whole entry, looked up, the tested form may be a part): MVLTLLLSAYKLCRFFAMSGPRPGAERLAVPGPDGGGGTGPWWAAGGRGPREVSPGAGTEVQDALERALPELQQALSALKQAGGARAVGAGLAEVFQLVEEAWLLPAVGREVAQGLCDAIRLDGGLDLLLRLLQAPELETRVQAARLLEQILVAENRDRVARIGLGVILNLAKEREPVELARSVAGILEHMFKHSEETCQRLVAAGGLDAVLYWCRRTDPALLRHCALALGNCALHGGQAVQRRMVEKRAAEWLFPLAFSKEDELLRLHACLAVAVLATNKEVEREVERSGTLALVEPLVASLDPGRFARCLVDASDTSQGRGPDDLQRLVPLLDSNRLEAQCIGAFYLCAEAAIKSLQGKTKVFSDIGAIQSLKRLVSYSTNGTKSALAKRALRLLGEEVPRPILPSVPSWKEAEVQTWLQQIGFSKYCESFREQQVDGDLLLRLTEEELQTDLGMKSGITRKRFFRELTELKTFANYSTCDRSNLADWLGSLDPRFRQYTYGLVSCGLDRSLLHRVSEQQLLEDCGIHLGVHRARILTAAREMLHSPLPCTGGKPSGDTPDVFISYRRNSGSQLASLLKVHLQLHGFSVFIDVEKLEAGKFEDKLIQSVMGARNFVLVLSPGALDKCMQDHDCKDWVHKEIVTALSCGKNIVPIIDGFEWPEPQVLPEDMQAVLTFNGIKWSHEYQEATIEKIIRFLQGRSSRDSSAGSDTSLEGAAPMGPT
The target of assay [3] is Mitogen-activated protein kinase 7 (Homo sapiens) (UniProt Q13164). The assay is described as follows: ERK5 transactivation activators in reporter cells, primary screen, cell-based, HTS (AID 1508626;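 active = luciferase signal above three times the same-plate solvent-only control wells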;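 note: luciferase driven by Gal4-ERK5 fusion binding five Gal4 sites before minimal TATA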). The following applies: HeLa Gal4-ERK5 transactivation, 18 h, at 5 µM, stronger effect = higher value.
Chain of Mitogen-activated protein kinase 7 (Homo sapiens) (Q13164 whole entry, looked up, the tested form may be a part): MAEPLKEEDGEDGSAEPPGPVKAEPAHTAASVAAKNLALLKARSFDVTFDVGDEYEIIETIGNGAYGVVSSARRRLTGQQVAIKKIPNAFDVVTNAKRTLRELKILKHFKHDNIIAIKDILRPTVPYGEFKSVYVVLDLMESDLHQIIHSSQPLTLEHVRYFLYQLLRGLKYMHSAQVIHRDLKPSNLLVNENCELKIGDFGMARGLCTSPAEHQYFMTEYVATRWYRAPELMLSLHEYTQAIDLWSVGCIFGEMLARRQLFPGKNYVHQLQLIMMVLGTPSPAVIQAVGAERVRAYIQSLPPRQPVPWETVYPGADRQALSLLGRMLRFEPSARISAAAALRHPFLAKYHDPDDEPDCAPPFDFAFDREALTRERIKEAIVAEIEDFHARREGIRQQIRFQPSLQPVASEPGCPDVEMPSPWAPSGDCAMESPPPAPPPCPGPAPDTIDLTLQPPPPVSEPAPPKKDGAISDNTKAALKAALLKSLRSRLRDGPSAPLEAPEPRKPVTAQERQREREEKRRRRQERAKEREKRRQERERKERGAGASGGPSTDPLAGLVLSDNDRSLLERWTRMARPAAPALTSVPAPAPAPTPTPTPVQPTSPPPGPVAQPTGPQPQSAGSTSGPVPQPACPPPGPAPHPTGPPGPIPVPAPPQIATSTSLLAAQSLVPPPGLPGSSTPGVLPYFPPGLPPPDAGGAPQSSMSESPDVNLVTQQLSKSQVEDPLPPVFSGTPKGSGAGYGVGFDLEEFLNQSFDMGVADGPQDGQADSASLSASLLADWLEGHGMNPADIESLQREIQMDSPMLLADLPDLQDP
The mark [4] stands for this setting: at 0.000305 µM, OCI-C5x cells, with rucaparib 10 µM, 100% = cells with rucaparib alone.
The mark [5] stands for this setting: at 0.000305 µM, OCI-C5x cells, without rucaparib.
[6] abbreviates: at 0.000305 µM, OCI-P5x cells, with rucaparib 20 µM, 100% = cells with rucaparib alone.
The mark [7] stands for this setting: at 0.000305 µM, OCI-P5x cells, without rucaparib.
Setting [8] is: at 0.00122 µM, OCI-C5x cells, with rucaparib 10 µM, 100% = cells with rucaparib alone.
Where [9] appears, read: at 0.00122 µM, OCI-C5x cells, without rucaparib.
Where [10] appears, read: at 0.00122 µM, OCI-P5x cells, with rucaparib 20 µM, 100% = cells with rucaparib alone.
Setting [11] is: at 0.00122 µM, OCI-P5x cells, without rucaparib.
The mark [12] stands for this setting: at 0.00488 µM, OCI-C5x cells, with rucaparib 10 µM, 100% = cells with rucaparib alone.
Setting [13] is: at 0.00488 µM, OCI-C5x cells, without rucaparib.
Setting [14] is: at 0.00488 µM, OCI-P5x cells, with rucaparib 20 µM, 100% = cells with rucaparib alone.
The mark [15] stands for this setting: at 0.00488 µM, OCI-P5x cells, without rucaparib.
[16] abbreviates: at 0.0195 µM, OCI-C5x cells, with rucaparib 10 µM, 100% = cells with rucaparib alone.
The mark [17] stands for this setting: at 0.0195 µM, OCI-C5x cells, without rucaparib.
Setting [18] is: at 0.0195 µM, OCI-P5x cells, with rucaparib 20 µM, 100% = cells with rucaparib alone.
Where [19] appears, read: at 0.0195 µM, OCI-P5x cells, without rucaparib.
The mark [20] stands for this setting: at 0.0781 µM, OCI-C5x cells, with rucaparib 10 µM, 100% = cells with rucaparib alone.
Where [21] appears, read: at 0.0781 µM, OCI-C5x cells, without rucaparib.
The mark [22] stands for this setting: at 0.0781 µM, OCI-P5x cells, with rucaparib 20 µM, 100% = cells with rucaparib alone.
The mark [23] stands for this setting: at 0.0781 µM, OCI-P5x cells, without rucaparib.
Where [24] appears, read: at 0.313 µM, OCI-C5x cells, with rucaparib 10 µM, 100% = cells with rucaparib alone.
The mark [25] stands for this setting: at 0.313 µM, OCI-C5x cells, without rucaparib.
Where [26] appears, read: at 0.313 µM, OCI-P5x cells, with rucaparib 20 µM, 100% = cells with rucaparib alone.
Setting [27] is: at 0.313 µM, OCI-P5x cells, without rucaparib.
Setting [28] is: at 1.25 µM, OCI-C5x cells, with rucaparib 10 µM, 100% = cells with rucaparib alone.
Where [29] appears, read: at 1.25 µM, OCI-C5x cells, without rucaparib.
The mark [30] stands for this setting: at 1.25 µM, OCI-P5x cells, with rucaparib 20 µM, 100% = cells with rucaparib alone.
Where [31] appears, read: at 1.25 µM, OCI-P5x cells, without rucaparib.
The mark [32] stands for this setting: at 5 µM, OCI-C5x cells, with rucaparib 10 µM, 100% = cells with rucaparib alone.
Setting [33] is: at 5 µM, OCI-C5x cells, without rucaparib.
The mark [34] stands for this setting: at 5 µM, OCI-P5x cells, with rucaparib 20 µM, 100% = cells with rucaparib alone.
[35] abbreviates: at 5 µM, OCI-P5x cells, without rucaparib.

As to `CC(=O)O[C@@]1(C(C)=O)CC[C@H]2[C@@H]3C[C@H](C)C4=CC(=O)CC[C@]4(C)[C@@H]3CC[C@@]21C`, the viability (as a rule, a read-out of living cells in per cent, often relative to untreated cells) in assay [1] (setting [4]) was 108%; in assay [1] (setting [5]), 122%; in assay [1] (setting [6]), 94.9% (active); in assay [1] (setting [7]), 101%; in assay [1] (setting [8]), 113%; in assay [1] (setting [9]) it was 120%. Besides, the viability in assay [1] (setting [10]) is 101%; in assay [1] (setting [11]), 103%; in assay [1] (setting [12]), 122%; in assay [1] (setting [13]), 119%; in assay [1] (setting [14]), 103%; in assay [1] (setting [15]), 107%. Also, the viability in assay [1] (setting [16]) is 114%; in assay [1] (setting [17]) it was 118%; in assay [1] (setting [18]) it was 104%; in assay [1] (setting [19]), 113%; in assay [1] (setting [20]) it was 106%; in assay [1] (setting [21]), 114%. For the same molecule, the viability in assay [1] (setting [22]) was 94% (active); in assay [1] (setting [23]), 111%; in assay [1] (setting [24]), 122%; in assay [1] (setting [25]), 118%; in assay [1] (setting [26]) it was 102%; in assay [1] (setting [27]), 110%. In addition, the viability in assay [1] (setting [28]) is 107%; in assay [1] (setting [29]) it was 120%; in assay [1] (setting [30]), 106%; in assay [1] (setting [31]), 111%; in assay [1] (setting [32]), 105%; in assay [1] (setting [33]) it was 121%. Also, the figures for the viability in assay [1] (setting [34]) and in assay [1] (setting [35]) were 92.5% (active) and 105%, respectively.

Take `CCC(C)CCCC(=O)N[C@@H](CCN)C(=O)N[C@H](C(=O)N[C@@H](CCN)C(=O)N[C@H]1CCNC(=O)C([C@@H](C)O)NC(=O)[C@@H](CCN)NC(=O)[C@H](CCN)NC(=O)[C@@H](CC(C)C)NC(=O)[C@@H](CC(C)C)NC(=O)[C@H](CCN)NC1=O)[C@@H](C)O` (stereo partly drawn) ({Heptanoyl(5-Me)}-[Dab]T[Dab][Dab][Dab][dL][dL][Dab][dDab][ξThr(3R)]; lactam 4-C): the remaining NAD in assay [2] was 10 nM.

`CO[C@H]1C[C@H]2CC[C@@H](C)[C@@](O)(O2)C(=O)C(=O)N2CCCC[C@H]2C(=O)O[C@H]([C@H](C)C[C@@H]2CC[C@H](OP(C)(C)=O)[C@H](OC)C2)CC(=O)[C@H](C)/C=C(\C)[C@@H](O)[C@@H](OC)C(=O)[C@H](C)C[C@H](C)/C=C/C=C/C=C/1C`: the viability was 115% in assay [1] (setting [4]); 103% in assay [1] (setting [5]); 79.2% (active) in assay [1] (setting [6]); 65.5% (active) in assay [1] (setting [7]); 102% in assay [1] (setting [8]); 97.3% (active) in assay [1] (setting [9]). For the same molecule, the viability in assay [1] (setting [10]) is 77.8% (active); in assay [1] (setting [11]) it was 59.6% (active); in assay [1] (setting [12]), 97.3% (active); in assay [1] (setting [13]) it was 90.1% (active); in assay [1] (setting [14]), 76.6% (active); in assay [1] (setting [15]), 61.2% (active). Moreover, the viability was 103% in assay [1] (setting [16]); 93.1% (active) in assay [1] (setting [17]); 76.4% (active) in assay [1] (setting [18]); 63% (active) in assay [1] (setting [19]); 103% in assay [1] (setting [20]); 96.7% (active) in assay [1] (setting [21]). Further, the viability is 76.7% (active) in assay [1] (setting [22]); 60.3% (active) in assay [1] (setting [23]); 108% in assay [1] (setting [24]); 95.8% (active) in assay [1] (setting [25]); 75.8% (active) in assay [1] (setting [26]); 60.4% (active) in assay [1] (setting [27]). The viability in assay [1] (setting [28]) is 104%; in assay [1] (setting [29]) it was 94.5% (active); in assay [1] (setting [30]), 82.1% (active); in assay [1] (setting [31]), 60.8% (active); in assay [1] (setting [32]), 114%; in assay [1] (setting [33]), 102%. Besides, the viability in assay [1] (setting [34]) is 74.3% (active); in assay [1] (setting [35]), 59.8% (active).

As for `COc1ccc(C2=N[C@@H](c3ccc(Cl)cc3)[C@H](c3ccc(Cl)cc3)N2C(=O)N2CCNC(=O)C2)c(OC(C)C)c1`, the viability in assay [1] (setting [4]) is 118%; in assay [1] (setting [5]) it was 104%; in assay [1] (setting [6]), 90.9% (active); in assay [1] (setting [7]), 90.5% (active); in assay [1] (setting [8]), 117%; in assay [1] (setting [9]) it was 104%. For the same molecule, the viability in assay [1] (setting [10]) was 94.2% (active); in assay [1] (setting [11]), 89.4% (active); in assay [1] (setting [12]), 122%; in assay [1] (setting [13]) it was 106%; in assay [1] (setting [14]) it was 97.7% (active); in assay [1] (setting [15]), 95.5% (active). Besides, the viability in assay [1] (setting [16]) was 106%; in assay [1] (setting [17]), 100%; in assay [1] (setting [18]) it was 96.2% (active); in assay [1] (setting [19]), 95.8% (active); in assay [1] (setting [20]), 113%; in assay [1] (setting [21]) it was 99.5% (active). Moreover, the viability in assay [1] (setting [22]) was 100%; in assay [1] (setting [23]), 96.7% (active); in assay [1] (setting [24]) it was 97.4% (active); in assay [1] (setting [25]) it was 101%; in assay [1] (setting [26]), 104%; in assay [1] (setting [27]) it was 99.4% (active). Moreover, the viability in assay [1] (setting [28]) is 93.7% (active); in assay [1] (setting [29]), 100%; in assay [1] (setting [30]), 97.7% (active); in assay [1] (setting [31]), 101%; in assay [1] (setting [32]), 84.5% (active); in assay [1] (setting [33]) it was 95.4% (active). Further, the viability in assay [1] (setting [34]) was 89.7% (active); in assay [1] (setting [35]), 91.3% (active).

As to `C[C@]12C=CC(=O)C=C1CC[C@@H]1[C@@H]2[C@@H](O)C[C@@]2(C)[C@H]1CC[C@]2(O)C(=O)COP(=O)(O)O`, the luciferase signal in assay [3] was 96 AU.

Regarding `CC(=O)[C@H]1CC[C@H]2[C@@H]3CC=C4C[C@@H](OC(=O)CCC(=O)O)CC[C@]4(C)[C@H]3CC[C@]12C`, in assay [3], the luciferase signal was 52 AU.

For `CC(C)CCC[C@@H](C)C1CC[C@H]2[C@@H]3CCC4CC(=O)CC[C@]4(C)[C@H]3CC[C@]12C` (stereo not given in full), in assay [3], the luciferase signal is 52 AU.
